TWEAK Fn14 block – blocks TWEAK-Fn14 interaction in a reporter cell assay; TWEAK-stimulated Fn14 reporter cells, luciferase luminescence, 8 h; inhibition, % at 10 µM; 2% of 360,000 active; in the data active means inhibition above about 50%
LMP1 NFkB inh – inhibitors of Epstein-Barr LMP1-induced NF-kappaB reporter | LMP1-induced NF-kappaB luciferase reporter cells, luminescence | inhibition, % at 12.5 µM | AID 504558 | 0.69% of 350,000 active; in the data active means inhibition above about 41%
TRPM1 prom inh – inhibitors of MITF-driven TRPM1 promoter in melanoma cells. SK-MEL-5 TRPM1 promoter luciferase, 24 h. inhibition, % at 12.5 µM. 0.83% of 330,000 active;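 active means mean inhibition across replicates of 60% or more, whatever share of single replicates reaches that level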
Peg3 prom inh – Peg3 promoter activity inhibition. HeLa PEG-Prom luciferase reporter, luminescence, overnight. AID 588405. inhibition, % at 20 µM. 1.7% of 360,000 active;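 active means inhibition of at least 50% at 20 µM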
HIF-2a block – blocks HIF-2a reporter activity; 786-0 RCC cells HIF-2a reporter, luciferase luminescence, overnight; inhibition, % at 18.8 µM; 0.72% of 360,000 active; AID 624352;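 active means inhibition of the luminescence signal of 40% or more relative to plate controls, in a single-dose primary screen at 18.75 µM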
TROY NFkB inh – inhibitors of TROY-dependent NF-kB signaling; 0.98% of 360,000 active; AID 1347056; Q293 LMP1-TROYcd NF-kB luciferase reporter, 4 h; inhibition, % at 10 µM;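 active means compounds whose plate-normalised and pattern-corrected inhibition of the luciferase reporter signal at the single screening dose is 50% or more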
Of the large screens only hits and unclear results are named; the others gave an inactive call. An excerpt weighted towards active compounds, which were near 4% of everything screened.

CCCCc1ccc(NC(=O)N2CCNC(=O)C2CC(=O)Nc2ccsc2C(=O)OC)cc1 (stereo not drawn)	none
ON=C(CCc1ccccc1)CCc1ccccc1	none
COc1cccc(CN2CCN(C(=O)[C@H]3O[C@@H](n4cnc5c(N)ncnc54)[C@H](O)[C@@H]3O)CC2=O)c1	none (no result: LMP1 NFkB inh, TRPM1 prom inh)
CCn1c(=O)c2c(cnn2C)c2ccccc21	TWEAK Fn14 block 58, LMP1 NFkB inh 47
O=c1oc(CCCO)cc2ccc(/C=C/c3cccc([N+](=O)[O-])c3)cc12	none
CCN1CCN(Cc2ccc(NC(=O)c3ccc(C)c(NC(=O)c4nccn4C)c3)cc2C(F)(F)F)CC1	LMP1 NFkB inh 46.7
C=CCn1cc(CN2CCC(C(=O)Nc3cccc(-c4cccc(Cl)c4)c3)CC2)c(C)n1	TRPM1 prom inh 75
CCn1nc(C(=O)Nc2nc(-c3ccccn3)cs2)c2ccccc2c1=O	LMP1 NFkB inh 42, Peg3 prom inh 51 (no result: TRPM1 prom inh)
CN(C)C(CNC(=O)c1cc(-c2ccco2)nc2ccccc12)c1ccccc1 (stereo not drawn)	none
CCCS(=O)(=O)NC(=O)C1(C)CCCN(C(=O)CCc2cccs2)C1 (stereo not drawn)	none (no result: LMP1 NFkB inh, TRPM1 prom inh)
OC[C@@H]1CN(Cc2cccc3ccccc23)C[C@H](n2cnc3c(NCc4ccco4)ncnc32)O1	none (no result: LMP1 NFkB inh, TRPM1 prom inh)
Cc1ccc(C(=O)N/C(=C\c2ccc(-c3cc(Cl)ccc3Cl)o2)C(=O)NCc2cccnc2)cc1	none
Cc1ccc(-c2nn3c(C)nnc3c3ccccc23)cc1S(=O)(=O)NC(C)c1ccccc1 (stereo not drawn)	TWEAK Fn14 block 58
O=C(c1cc(-c2cccs2)on1)N1CCN(C(c2ccccc2)c2ccccc2)CC1	TRPM1 prom inh 67.8
CN(C)S(=O)(=O)c1cccc(NC(=O)c2cccc(S(=O)(=O)N3CCc4ccccc43)c2)c1	TWEAK Fn14 block 60.3 (no result: TRPM1 prom inh)
COc1ccc(-c2nc3nc(C)c(Cc4ccccc4)c(=O)n3[nH]2)cc1	none
COc1ccccc1N1C(=O)N(C(C)=O)C2C1Nc1ccccc1N2C (stereo not drawn)	TRPM1 prom inh 68.6
Nc1nc(N)c2cc(CNc3ccc(Cl)c(Cl)c3)ccc2n1	TWEAK Fn14 block 98.2, Peg3 prom inh 110.1 (no result: TRPM1 prom inh)
O=C1CCc2cc(S(=O)(=O)NCCC(=O)NC3CCCCC3)ccc2N1	none
O=C(CN1C(=O)/C(=C/c2ccc(F)cc2)SC1=S)N1CCN(CCc2ccccn2)CC1	Peg3 prom inh 51.3
Cc1cc(Br)c(OCc2ccc(C(=O)N/N=C/c3ccc[nH]3)cc2)c(Br)c1	Peg3 prom inh 99.6 (no result: TRPM1 prom inh)
CCOC(=O)c1ccc2ncc(C(=O)OCC)c(NCCN3CCOCC3)c2c1	none
Cc1cc(C(=O)N2CCN(C(c3ccccc3)c3ccccc3)CC2)no1	none
Cc1nc(N2CCN(c3ccccc3)CC2)[nH]c(=O)c1CCC(C)C	TWEAK Fn14 block 60.1
CCOC(=O)/C=C/C(=O)Nc1cc(S(=O)(=O)Nc2ccc(OC)cc2)ccc1N1CCOCC1	TWEAK Fn14 block 56.4
Cc1cc(C(C#N)c2ccc(Cl)cc2)c(Cl)cc1NC(=O)c1cc(I)cc(I)c1O (stereo not drawn)	TROY NFkB inh 69.6
Oc1ccc(Br)cc1-c1ccnn1-c1ccccc1	none
Cc1ccc(OCC(=O)NCCCNC(=O)c2ccccn2)cc1	none
COc1ccc(-c2cn3nc4c(nc3n2)CCCC4)cc1	LMP1 NFkB inh 62
O=C(CCl)NC1(C(F)(F)F)C(=O)Nc2c1c(=O)[nH]c(=O)n2-c1ccccc1 (stereo not drawn)	none
Cc1ccc(NC(=O)COC(=O)c2cc(=O)c3cc(F)ccc3o2)cc1	none
Cc1sc(NC(=O)/C=C/C(=O)O)c(C(N)=O)c1-c1ccc(C(C)(C)C)cc1	none
O=[N+]([O-])c1cc(Cl)ccc1Sc1ccccn1	none
CS(=O)(=O)c1ccc2nc(NC(=O)c3ccc(S(=O)(=O)NCC4CCCO4)cc3)sc2c1 (stereo not drawn)	none
CC(=O)Oc1ccc(-c2nc3ccccc3c(=O)o2)cc1	Peg3 prom inh 77.3

Compound activity deposited in PubChem by several laboratories.
